In all, about 33,000 sequences were measured (“e-score”: median about -0.038, highest 2% from about 0.33 on). This excerpt belongs to a sample that is enriched for the highest values.
Biological target: T1, GST-Rok-C97-191 (Bacillus subtilis subsp. subtilis str. …, UniProt O34857 97-191)
T1 sequence: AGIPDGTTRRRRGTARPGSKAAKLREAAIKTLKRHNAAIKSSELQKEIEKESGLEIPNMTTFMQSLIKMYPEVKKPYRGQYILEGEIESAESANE
Test: protein binding microarray; Rok is a gene silencer of Bacillus subtilis; high values mean tight binding
Details: protein: recombinant; tags: GST (pTH5325, pDEST15-Magic modified); dsDNA, one strand shown
Outline: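 Each has a 25-mer constant primer and a 35-mer variable part from a de Bruijn sequence of order 10, covering every non-palindromic 8-mer at least 32 times (palindromic 16). Preference for each 8-mer is given as a rank-based, unitless enrichment score (E-score). Its range runs from 0.5 (most favored) to −0.5 (most disfavored).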

Sequence	binding signal [E-score]
ATAATTCA	0.245
ACAAAAAA	0.136
CGTATATC	0.316
CATCATTC	0.0109
ATAGTAGA	0.355
ATGTAGGA	0.201
ACGTGCCT	-0.189
GGTACAAA	0.216
TCATGGAA	-0.0558
GGCGGTAC	-0.0765
GGGGCTAA	-0.0896
CGCTATCA	0.0552
AGAGCCAG	-0.194
AATATAAC	0.205
CATAATAG	0.136
ACTACGAC	0.0766
GAGATGAA	-0.0161
ATTGATAC	0.22
CCAGGTCA	-0.0861
AGGAACCA	0.128
CGGTAAGA	-0.0738
GTGGTAAA	0.21
ATAATGTA	0.405
ATACCTAC	0.333
CAGCTGCA	-0.0452

Sequence	binding signal [E-score]
GACTTATA	0.279
TAAATAAA	0.162
AAAAGTGG	0.0303
ACTAATAG	0.292
CACTATCA	0.175
AAAATCTG	0.00361
CGTACTAC	0.305
GCGTAAAA	0.139
ACCACCAT	-0.0276
ATTAACTA	0.367
CGCAACCG	0.0123
ACAAATAA	0.246
CGTAGTAC	0.186
ATTACCAA	0.333
AGAGGCAA	-0.195
ACATATTA	0.304
AATCTAGA	0.331
ATAACTAA	0.249
CGATCTAG	0.26
AAGGTCTA	-0.133
GAATGTTA	0.159
AATAATAT	0.321
GTAGTATA	0.428
CCGTTGGA	-0.177
CGTAAAAA	-0.0178

Sequence	binding signal [E-score]
CTGAACGC	-0.149
ATTATATC	0.384
ATGATAGC	0.15
GGTACTAC	0.233
CGGGACTA	0.0767
CAACTATC	0.156
CTAGTAAA	0.289
CAAGGGCC	-0.186
GATTGTAA	0.0411
TGCGCGCA	0.0584
ATACATAG	0.371
GAATCGCC	0.00133
AAAACTTG	-0.0585
CTGTACCA	-0.0649
GTACAAAC	0.304
CAAGAAAC	0.224
TTAGTAAA	0.21
ATATACTA	0.436
ATCTATCA	0.451
AGGTTCAG	0.0249
GTTTTATA	0.122
GGTAGCTA	0.357
CACTATAA	0.155
ATTTGTAC	0.333
AAATAGCC	0.0812

Sequence	binding signal [E-score]
CACTTGGC	-0.143
CATCTAAA	0.111
CGGTAAAA	0.242
AGCATTTG	-0.0352
ACTGACAT	-0.113
ATATACAC	0.289
GATAAATA	0.323
TCTTAAAA	-0.0115
TTGTACAA	0.342
CTATACAA	0.3
CTTGACGA	-0.14
CCTACATC	0.187
AATAGATT	0.352
GAATAATC	-0.0939
AGTAACTG	0.124
CGTGTTAC	0.0253
AAACTAGC	0.337
AAGTAATA	0.29
GTAGTAGA	0.368
AATTATAG	0.303
AGCTCGCA	-0.0853
ATTGCGCC	-0.134
CATCCCTA	-0.0266
CCTAATTC	0.115
AAATATTA	0.355

Sequence	binding signal [E-score]
CCTAGAAA	0.16
ACGCCAAA	-0.128
GGCAAGAA	-0.058
CTAGAGAC	0.0353
ACCTTGCT	-0.156
AATTACCC	0.185
CAGCTACA	0.0422
ATCCTGTA	0.176
ATACAAAC	0.371
AATATATA	0.462
AAATGTAC	0.364
CTAACTAC	0.348
AATGTAAT	0.398
ATGTATAA	0.364
CATCTACG	-0.0119
ATGTCGCC	-0.0714
AAGTAGAC	0.021
CATTTCTA	0.306
ATAGTACC	0.254
TACAACAA	0.353
CGTAATTA	0.318
GATTTACC	0.187
GCCCACAA	-0.0476
AATAGTAA	0.338
CATTTATA	0.354

Sequence	binding signal [E-score]
GGTATAAC	0.266
ACTAGTAG	0.404
CGATCTAA	-0.0333
CTGCGTAC	-0.112
AAACAAGA	0.025
CCTATTAC	0.247
CTACTGAA	0.098
CCAAATAC	0.137
TAAAAATA	0.351
CATTTACG	0.0408
AACTACTG	0.424
CCTAAATA	0.155
GAAATTAA	0.278
ACATGACC	0.104
AATAGCGC	0.114
GAAATTAC	0.359
AATTAGTA	0.408
ATTATCTA	0.385
GCGTCCAA	-0.0249
GAGTTTAA	0.0511
GACAGGGA	-0.0489
CACTAATA	0.33
ATAAATTA	0.259
AATCGACC	-0.0453
AAGATAAT	0.339

Sequence	binding signal [E-score]
TGGCTGAA	0.00639
TGGAGGAA	-0.00731
CGATAGAC	0.063
ATGCTGAC	-0.0948
AAAATAGC	0.21
ATATGTAG	0.386
AAATGTAT	0.27
AATTTATG	0.209
TCCTAAAA	0.103
GTAACTAA	0.353
ATAACTAC	0.323
GATATAAA	0.34
GAAGCGTC	-0.188
CATGCTCC	-0.102
AACTAATA	0.288
AACCTAAA	0.0757
GATTCTAC	0.406
AGATATAG	0.188
ATGGCGCA	-0.0193
CATACTAG	0.285
GAAGTACA	0.237
ACACTACT	0.18
CAGTAGTA	0.362
CCCTACTA	0.124
